# Results: PubChem BioAssay (EPA / NIEHS)
# Active and inactive are the calls of the source. The calls were made as follows: active = hit-call score of the fitted dose curve at least 0.9, where 1 is the maximum; inactive = score below 0.9.
# Test: ATG_TGFb_CIS: Attagene CIS-FACTORIAL HepG2 Assay for human Transforming Growth Factor (TGF) (AID 2282967)
# Details: HepG2 Attagene CIS TGFb reporter, mRNA transcription; actives raise or lower the signal
# Protocol: ATG_CIS is a cell-based, multiplexed-readout assay that uses HepG2, a human liver cell line, with measurements taken at 24 hours after chemical dosing in a 24-well plate.ATG_TGFb_CIS is one of 52 assay component(s) measured or calculated from the ATG_CIS assay. It is designed to make measurements of mRNA induction, a form of inducible reporter, as detected with fluorescence intensity signals by Reverse transcription polymerase chain reaction (RT-PCR) and Capillary electrophoresis technology.Data from the assay component ATG_TGFb_CIS was analyzed into 1 assay endpoint. This assay endpoint, ATG_TGFb_CIS, was analyzed with bidirectional fitting relative to DMSO as the negative control and baseline of activity. Using a type of inducible reporter, measures of mRNA for gain or loss-of-signal activity can be used to understand the reporter gene at the transcription factor-level as they relate to the gene TGFB1. Furthermore, this assay endpoint can be referred to as a primary readout, because this assay has produced multiple assay endpoints where this one serves a reporter gene function. To generalize the intended target to other relatable targets, this assay endpoint is annotated to the growth factor intended target family, where the subfamily is transforming growth factor beta.
# Human liver HepG2 cells are transiently transfected with multiple reporter transcription units (MRTUs) in 6-well plates using FuGene 6 reagent (Roche; 3 ml FuGene/1 mg DNA). The MRTU constructs are regulated by a cis-regulating element (promoter). […] A major difference between the CIS and TRANS system is that in CIS activities of endogenous TFs are measured, whereas the TRANS assay evaluates changes in activities of exogenous, chimeric NR-Gal4 proteins. […] At the end of 24 hour incubation, total RNA was isolated using TriZol reagent (Invitrogen). The isolated RNA is then reverse-transcribed using oligo(dT) primer and Mo-MLV reverse transcriptase (Invitrogen) with DNAse I (Ambion) treatment for 30 min. The one-tenth of the produced cDNA was amplified by PCR using Taq DNA polymerase (Invitrogen) and two reporter sequence-specific primers. The PCR products were fluorescently labeled by primer extension with 6-arboxyfluorescein (6-FAM) 5'-labeled reporter sequence-specific primer (2 min at 95 C, 20 s at 68 C and 10 min at 72 C) and these products were digested with 5U of HpaI (New England Biolabs) for 2h at 37 C. The fragments were purified using Qiaquick PCR columns (Qiagen), analyzed on an ABI 3130xL genetic analyzer (Applied Biosystems) with peak positions identified by using a set of X-rhodamine (ROX)-labeled MapMarker1000 molecular weight standards (BioVentures). The raw capillary electrophoresis data was processed using Attagraph software (Attagene).
Compound,outcome,AC50
O=[N+]([O-])c1ccc(Cl)cc1,inactive,
ClC1=C(Cl)[C@]2(Cl)[C@@H]3[C@@H](Cl)[C@H](Cl)C[C@@H]3[C@@]1(Cl)C2(Cl)Cl,inactive,
O=C1Nc2ccc(Cl)cc2C(c2ccccc2)=NC1O (stereo not given),inactive,
Nc1ccccc1C(=O)Oc1ccc2ccccc2c1,,12 µM (active)
C=CCN(CC=C)C(=O)C(Cl)Cl,inactive,
CCC(C)c1cc(C(C)(C)C)cc(-n2nc3ccccc3n2)c1O (stereo not given),inactive,
Clc1ccc(-c2ccccc2)cc1,inactive,
COc1ccc(CO)cc1,inactive,
ClCCCCCCCl,inactive,
C=CC(=O)OCCO,inactive,
O=C(CCl)c1ccccc1,inactive,
COc1cc(OC)c(OC)cc1C=O,inactive,
C=CC(=O)OCCCCOC(=O)C=C,inactive,
CCCCCCC1CCOC1=O (stereo not given),inactive,
O=[N+]([O-])O.O=[N+]([O-])O.[Cd],inactive,
O=C1C(Cl)=C(Cl)C(=O)C(Cl)=C1Cl,,26.6 µM (active)
CCCCCc1cc(O)cc(O)c1,inactive,
O=c1[nH]c(Cl)c(Cl)cc1Cl,inactive,
O=[N+]([O-])c1cc(C(F)(F)F)c(Cl)c([N+](=O)[O-])c1Cl,inactive,
Cc1ccc(OP(=O)(Oc2ccc(C)cc2)Oc2ccc(C)cc2)cc1 (tested in a mixture with another compound),inactive,

Compound,outcome,AC50
c1ccc2c(c1)CCCC2,inactive,
Cc1ccc(N(SC(F)(Cl)Cl)S(=O)(=O)N(C)C)cc1,inactive,
CNC(=N[N+](=O)[O-])NCC1CCOC1 (stereo not given),inactive,
C=COCCCl,inactive,
O=S(=O)(c1ccccc1)c1ccccc1,inactive,
CN(C)C(=O)C(c1ccccc1)c1ccccc1,inactive,
Cc1ccc(C)c2ccccc12,inactive,
COCC(=O)N(c1c(C)cccc1C)N1CCOC1=O,inactive,
[Cl][Sb]([Cl])[Cl],inactive,
Cc1ccccc1CCl,inactive,
[Cl-].[Cl-].[Cl-].[Yb+3],inactive,
Oc1cc(Cl)ccc1Cl,inactive,
CCOP(=O)(OCC)OCC,inactive,
N#CCNCC#N,inactive,
CCCOC(=O)c1ccccc1C(=O)OCCC,inactive,
Oc1ccc(Cl)cc1,inactive,
CC(C)C#N,inactive,
N#CCCCl,inactive,
CC1OC(C)OC(C)O1 (stereo not given),inactive,
CC(C)(Cl)Cl,inactive,
